For 21 compounds, activation, Potency and viability results are on record in PubChem BioAssay (NCATS).

Several values for one entry are separate records, joined by “and”; a condition that tells them apart may be missing. Equal entries are not always repeated. Inconclusive results are not listed. Values without a mark were called inactive. Activity calls are given as the source filed them. Calls come from the whole dose curve; as a rule, active = well fitted curve in the direction sought with a large enough effect; inconclusive = small, poorly fitted or top-dose-only effect, or another doubt; inactive = no such curve, though single readings can be large; an effect the other way counts as inactive or inconclusive.

Assay [1] deals with Cellular tumor antigen p53 (Homo sapiens) (UniProt P04637). Nature of the assay: Primary qHTS for small molecule compounds that upregulate eGFP-tagged delta133p53alpha (in N-terminal) cells. (AID 2060322).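 For activation: series mostly up to about 56 µM; 0% = DMSO vehicle and 100% = reference activator.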 Note: nearly all actives have a fitted effect of over 75% in size. The following applies: NCI-H358 eGFP-delta133p53alpha fluorescence, 24 h; activation: active compounds read high. Summed up: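 NCI-H358 cells pre-induced 24 h with 10 ng/ml doxycycline to express N-terminal eGFP-delta133p53alpha, then dosed 24 h at 37C without doxycycline; fixed, Hoechst-stained, GFP intensity by laser scanning cytometry, normalized to DMSO (0%) and 57.5 uM 5-azacytidine (100%).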

Assay [2] is described as follows: BET inhibitor-based combinations targeting novel dependencies in MECOM-rearranged (r) AML: SET-2 cell line (AID 2202231).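 For viability: plate controls were DMSO treated cells for no effect and wells without cells for full effect.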 Note: nearly all actives have a fitted effect of over 35% in size. The following applies: SET-2 AML cells viability, CellTiter-Glo luminescence, 48 h; viability: active compounds read low, concentration not given here. Summed up: (§1)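 Luminescent ATP readout (CellTiter-Glo) after 48 hr drug exposure gives viability. Curves span 11 concentrations and are normalized to DMSO and empty wells. Activity is reported as area under the curve and its Z-transform within each cell line.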

The nature of assay [3]: BET inhibitor-based combinations targeting novel dependencies in MECOM-rearranged (r) AML: OCI-AML3 cell line (AID 2202232). Note: nearly all actives have a fitted effect of over 35% in size. The following applies: Potency: OCI-AML3 viability. Summed up:
as §1

Assay [4] can be described thus: BET inhibitor-based combinations targeting novel dependencies in MECOM-rearranged (r) AML: UCSD-AML1 cell line (AID 2202235). Note: nearly all actives have a fitted effect of over 40% in size. A digest of the protocol: (§2)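 Luminescent ATP readout (CellTiter-Glo, 15 min at room temperature) after 48 hr drug exposure gave viability. Dose-response curves, normalized to DMSO and empty-well controls, were summarized as area under the curve and its mean-centred Z-score.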

A short description of assay [5]: BET inhibitor-based combinations targeting novel dependencies in MECOM-rearranged (r) AML: AML-191 cell line (AID 2202236; note: nearly all actives have a fitted effect of over 35% in size). A digest of the protocol:
as §1

Assay [6] is described as follows: BET inhibitor-based combinations targeting novel dependencies in MECOM-rearranged (r) AML: AML-194 cell line (AID 2202237; note: nearly all actives have a fitted effect of over 40% in size). Summed up: as §1
Assay [7] in a line: BET inhibitor-based combinations targeting novel dependencies in MECOM-rearranged (r) AML: MV-4-11 cell line (AID 2202233). Note: nearly all actives have a fitted effect of over 45% in size. A digest of the protocol:
as §2

The nature of assay [8]: BET inhibitor-based combinations targeting novel dependencies in MECOM-rearranged (r) AML: HNT-34 cell line (AID 2202234). Note: nearly all actives have a fitted effect of over 35% in size. Summed up: as §2
Potency is the fitted concentration of half-maximal effect.

Chain of Cellular tumor antigen p53 (Homo sapiens) (P04637 whole entry, looked up): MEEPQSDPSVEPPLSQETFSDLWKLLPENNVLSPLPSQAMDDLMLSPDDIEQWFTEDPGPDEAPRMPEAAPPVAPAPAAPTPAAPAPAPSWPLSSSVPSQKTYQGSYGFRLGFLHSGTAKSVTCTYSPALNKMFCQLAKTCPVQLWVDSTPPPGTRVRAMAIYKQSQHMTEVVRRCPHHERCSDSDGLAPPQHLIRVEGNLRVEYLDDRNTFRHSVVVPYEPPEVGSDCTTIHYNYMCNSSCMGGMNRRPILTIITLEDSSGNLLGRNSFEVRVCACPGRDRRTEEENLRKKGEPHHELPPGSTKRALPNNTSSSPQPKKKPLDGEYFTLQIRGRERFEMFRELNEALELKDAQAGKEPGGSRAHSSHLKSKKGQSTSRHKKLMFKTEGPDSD

In the case of `COc1cc([C@@H]2c3cc4c(cc3[C@H](O)[C@H]3COC(=O)[C@@H]23)OCO4)cc(OC)c1OC`, the activation in assay [1] was 31.7%. Besides, the Potency in assay [2] was 1.18 µM (active); in assay [3] it was 0.833 µM (active); in assay [4], 0.468 µM (active); in assay [5], 0.662 µM (active); in assay [6], 0.525 µM (active).
`C[C@@H]1CN(CC(=O)Nc2ccc3c(c2)Cc2cccc(-c4cc(=O)cc(N5CCOCC5)o4)c2S3)C[C@H](C)O1`: the Potency was 27.3 µM (active) in assay [1] and 14.8 µM (active) in assay [7]. Moreover, in assay [2], the viability was 86.1%.
As to `CCc1cc(Nc2nccc(-c3c(-c4ccc(OC)c(C(=O)Nc5c(F)cccc5F)c4)nc4ccccn34)n2)c(OC)cc1N1CCC(N2CCN(S(C)(=O)=O)CC2)CC1`, the activation in assay [1] is 14.2% and 2.68%. Also, the viability in assay [2] is 113%. Moreover, in assay [3], the Potency result is “inactive”. In addition, the values for the Potency in assay [4], in assay [5] and in assay [6] were 10.5 µM (active), 11.8 µM (active) and 11.8 µM (active), respectively.
Regarding `COc1c(C)c2c(c(O)c1C/C=C(\C)CCC(=O)O)C(=O)OC2`, the activation in assay [1] is 7.34%. The Potency in assay [2] was 1.18 µM (active); in assay [3], 1.32 µM (active); in assay [4] it was 0.833 µM (active); in assay [5], 1.05 µM (active); in assay [6], 1.32 µM (active).
With `Cc1cnc(Nc2ccc(N3CCN(C)CC3)cc2)nc1Nc1cccc(S(=O)(=O)NC(C)(C)C)c1`, the activation in assay [1] was 28.8%. Besides, the Potency in assay [2] was 2.63 µM (active); in assay [7], 0.662 µM (active); in assay [8], 0.833 µM (active); in assay [4], 1.86 µM (active); in assay [5], 2.63 µM (active); in assay [6], 2.95 µM (active).
Consider `CC[C@H](C=C[C@@H](C)[C@H]1CC[C@H]2[C@@H]3CC=C4C[C@@H](O)CC[C@]4(C)[C@@H]3CC[C@]12C)C(C)C`, for which, in assay [1], the activation is -9.05%. Further, the viability in assay [2] was 107%. Further, the Potency entry in assay [7], in assay [8], in assay [4], in assay [5] and in assay [6] was “inactive” in each case.
Regarding `COc1cc(OC)c(C(=O)CCCN2CCCC2)c(OC)c1`, in assay [1], the activation was -15.1% and 2.07%. The viability in assay [2] was 98%. The Potency result in assay [3], in assay [4], in assay [5] and in assay [6] was “inactive” each time.
With `C[Se]CCC(N)C(=O)O` (stereo not given), the activation in assay [1] was -7.89%. Also, the viability in assay [2] was 105%. The Potency entry in assay [7], in assay [8], in assay [4], in assay [5] and in assay [6] was “inactive” each time.
For the compound `C[C@]1(c2nc3c(C(N)=O)cccc3[nH]2)CCCN1`, in assay [1], the activation was 53.7%. In addition, the viability in assay [2] is 113%. Besides, the Potency in assay [3] was 8.33 µM (active). Further, the Potency entry in assay [4], in assay [5] and in assay [6] was “inactive” throughout.
Regarding `O=C(Nc1ccc2[nH]nc(-c3ccncc3)c2c1)[C@@H]1CCN(CC(=O)N2CCN(c3ccc(-c4ncccn4)cc3)CC2)C1`, the activation in assay [1] is 4.47%. The Potency in assay [2] was 23.5 µM (active); in assay [7], 1.66 µM (active); in assay [8], 1.05 µM (active); in assay [4] it was 2.63 µM (active); in assay [5], 2.09 µM (active).
In the case of `Cc1cn([C@@H]2C[C@@H](O)[C@H](CO)O2)c(=O)[nH]c1=O`, the activation in assay [1] was -12.7%. In addition, the viability in assay [2] is 103%. For the same compound, the Potency entry in assay [7], in assay [8], in assay [4], in assay [5] and in assay [6] was “inactive” each time.
Consider `O=C(O)c1nc(=O)[nH]c(=O)[nH]1`, for which, in assay [1], the activation was 3.67%. Besides, in assay [2], the viability was 105%. Also, the Potency entry in assay [7], in assay [8], in assay [4], in assay [5] and in assay [6] was “inactive” in each case.
Take `CC1=C(CC(=O)O)c2cc(F)ccc2C1=Cc1ccc(S(C)=O)cc1` (stereo not given): the activation in assay [1] was -21.9%. Further, in assay [2], the viability is 104%. The Potency in assay [7] and in assay [8] was 18.6 µM (active) in each case. Moreover, the Potency result in assay [4] and in assay [6] was “inactive” throughout.
Take `CCN(CC)CCOc1ccc(Cc2ccccc2)cc1`: the activation in assay [1] is -6.69% and 6.46%. Moreover, the Potency in assay [2] is 16.6 µM (active). For the same compound, the Potency result in assay [7], in assay [4] and in assay [6] was “inactive” in each case.
Consider `CN(C)c1ccc2cc(C(=O)N[C@@H](CCCN=C(N)CCl)C(=O)NCc3ccccc3)ccc2c1`, for which, in assay [1], the activation is 2.27%. Moreover, the viability in assay [2] was 99.2%. For the same compound, the Potency entry in assay [7] and in assay [6] was “inactive” in each case.
Regarding `O=[N+]([O-])c1cn2c(n1)OC[C@@H](OCc1ccc(OC(F)(F)F)cc1)C2`, the activation in assay [1] was 9.64%. In assay [2], the viability is 111%. In addition, the Potency result in assay [7], in assay [8], in assay [5] and in assay [6] was “inactive” throughout.
`CC[C@@H](C)[C@H](NC(=O)[C@H](CC1CCCCC1)NC(=O)c1ccno1)C(=O)N1CCC2(CCc3ccccc32)CC1`: the activation in assay [1] is 0.928% and 1.43%. Besides, in assay [2], the viability was 50.5%. Moreover, the Potency result in assay [7], in assay [4] and in assay [6] was “inactive” throughout.
For `Cc1ccc(C(=O)c2cc(O)c(O)c([N+](=O)[O-])c2)cc1`, the activation in assay [1] was 1.67% and 0.973%. The viability in assay [2] was 104%. Also, the Potency result in assay [7], in assay [8] and in assay [6] was “inactive” in each case.
Regarding `CN1CCN(c2ncc(-c3cc(Cl)cc(Cl)c3Cl)c(N)n2)CC1`, the activation in assay [1] is 4.6%. Moreover, the results for the Potency in assay [2], in assay [7] and in assay [5] were 23.5 µM (active), 8.33 µM (active) and 16.6 µM (active), respectively. For the same compound, the Potency result in assay [4] is “inactive”.
`COc1cc(C(=O)NC2CCN(C)CC2)ccc1Nc1ncc2c(n1)N(C1CCCC1)CCC(=O)N2C(C)C`: the activation in assay [1] was 7.36%. In addition, the Potency in assay [2] is 23.5 µM (active); in assay [7] it was 6.61 µM (active); in assay [8] it was 16.6 µM (active); in assay [5], 18.6 µM (active); in assay [6] it was 23.5 µM (active).
Take `CCC(c1ccc(O)cc1)C(CC)c1ccc(O)cc1` (stereo not given): the activation in assay [1] is 3.07%. The viability in assay [2] is 99.8%. Also, the Potency entry in assay [8] and in assay [4] was “inactive” in each case.
